Screening results deposited in PubChem BioAssay by The Scripps Research Institute Molecular Screening Center.
A selection: hits, their analogues and other compounds. The true share with any hit is near 2.3%.
M1 antag: human CHRM1 antagonism | P11229 | CHO-K1 hM1, Fluo-8 calcium fluorescence, ACh EC80 antagonist | 1.3% of 360,000 active | AID 588852 | inhibition, % at 3 µM;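 active means percent inhibition above its own plate's cutoff, namely the mean of that plate's compound wells plus 3 SD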;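 further: peak over basal fluorescence ratio during 140 s after agonist addition; 0% = ACh EC80 plus DMSO and 100% = DMSO alone without agonist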
Target sequence (P11229 whole entry, looked up): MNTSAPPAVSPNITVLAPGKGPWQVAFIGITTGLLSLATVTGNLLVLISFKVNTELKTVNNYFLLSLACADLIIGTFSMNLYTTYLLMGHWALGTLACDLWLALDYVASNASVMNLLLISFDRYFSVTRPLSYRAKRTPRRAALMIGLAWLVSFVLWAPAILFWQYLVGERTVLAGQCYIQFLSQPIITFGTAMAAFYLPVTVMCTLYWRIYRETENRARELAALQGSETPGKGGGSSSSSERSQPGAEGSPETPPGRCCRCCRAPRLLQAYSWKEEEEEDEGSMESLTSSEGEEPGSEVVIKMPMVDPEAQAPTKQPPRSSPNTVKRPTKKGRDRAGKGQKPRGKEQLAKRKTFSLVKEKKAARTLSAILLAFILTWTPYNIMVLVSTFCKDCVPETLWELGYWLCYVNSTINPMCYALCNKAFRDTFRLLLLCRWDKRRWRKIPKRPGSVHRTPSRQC
M1 PAM parental: nonselective activator or artifact in parental CHO-K1 calcium assay. AID 602247. 0.02% of 360,000 active. activation, % at 3 µM. ATP EC20, Fluo-8 calcium fluorescence; 0% at ATP EC20, 100% at ATP max;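 active means activation above the run cutoff, the mean activation of all test compounds plus 3 SD, cut at about 40% in these data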;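 further: peak over basal fluorescence ratio in a 140 s read after ATP addition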
M1 ag parental: nonselective activator or artifact in parental CHO-K1 cells; Fluo-8 calcium fluorescence; scaled to maximal ATP response, vehicle zero; activation, % at 3 µM; 0.48% of 360,000 active; AID 602248; in the data active means activation above about 15%;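 further: untransfected CHO-K1 host cells lacking M1 receptor as counterscreen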
M1 PAM: potentiates human M1 receptor response to acetylcholine; P11229; CHO-K1 hM1, Fluo-8 calcium fluorescence, ACh EC20; 0% = ACh EC20, 100% = maximal ACh; activation, % at 3 µM; 0.088% of 360,000 active; AID 588819; in the data active means activation above about 19%, passing the limit was not always enough
CHO-K1 Ca antag: nonselective inhibitor or artifact in parental CHO-K1 cells; ATP-induced calcium, Fluo-8 fluorescence; inhibition, % at 3 µM; 0.6% of 360,000 active; AID 602250;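 active means inhibition above a per-plate cutoff, the plate's mean sample inhibition plus 3 SD, cut at about 24% in these data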;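 further: 0% = DMSO plus EC80 ATP and 100% = DMSO alone without ATP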
CHRM1 agonist: agonists of human M1 muscarinic receptor. activation, % at 3 µM. P11229. 0.33% of 360,000 active. CHO-K1 hM1, Fluo-8 calcium fluorescence, agonist mode; 0% DMSO, 100% acetylcholine EC100. AID 588814;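 active means activation above the run's mean compound activation plus 3 SD, cut at about 16% in these data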;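 further: peak over basal fluorescence ratio within a 140 s kinetic read after compound addition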
Numbers without * were called inactive.

Screening Cc1cc(S(=O)(=O)NC2CCN(Cc3ccccc3)CC2)c(C)cc1Cl returned M1 antag 52.5*, M1 PAM parental 17.3, M1 ag parental 7.9, M1 PAM -24.2, CHO-K1 Ca antag -13.3 and CHRM1 agonist -4.1.
Screening O=C(NCc1ccc(F)cc1)Nc1cccc(Cl)c1 returned M1 antag 12.8, M1 PAM parental -15.1, M1 ag parental 4.6, M1 PAM -15.5, CHO-K1 Ca antag 30.5* and CHRM1 agonist -3.6.
COCCCN1CCN(C2Cc3ccccc3Sc3ccc(Cl)cc32)CC1 (configuration not stated) was read as M1 antag 47.5*, M1 PAM parental 21.0, M1 ag parental 7.5, M1 PAM -23.2, CHO-K1 Ca antag 0.1 and CHRM1 agonist -6.0.
For O=C(CNS(=O)(=O)c1c(Cl)cccc1Cl)OCC(=O)N1CCN(c2ccccc2)CC1 the results were M1 antag 13.1, M1 PAM parental -12.3, M1 ag parental 1.1, M1 PAM -6.2, CHO-K1 Ca antag 25.9* and CHRM1 agonist -6.8.
`O=C(NCc1cccs1)c1ccc2sc(COCCO)nc2c1` gave M1 antag -13.6, M1 PAM parental 2.8, M1 ag parental 0.5, M1 PAM 7.2, CHO-K1 Ca antag -4.8 and CHRM1 agonist 0.3.
Screening CCc1cccc(NC(=O)c2ccc(Cn3nc(C)cc3C)o2)c1 returned M1 antag -12.4, M1 PAM parental -12.1, M1 ag parental -0.2, M1 PAM 8.4, CHO-K1 Ca antag 23.9* and CHRM1 agonist -9.0.
`Cn1c(-c2ccc3c(c2)OCO3)cnc1NCc1cccc(O)c1` gave M1 antag 29.5*, M1 PAM parental -5.0, M1 ag parental 0.1, M1 PAM -34.5, CHO-K1 Ca antag -2.5 and CHRM1 agonist -15.5.
`COc1cccc(N2CCN(C(=O)CN(C)S(=O)(=O)c3ccc4c(c3)c(=O)n(C)c(=O)n4C)CC2)c1` gave M1 antag 0.4, M1 PAM parental 8.3, M1 ag parental 2.6, M1 PAM 2.9, CHO-K1 Ca antag -19.2 and CHRM1 agonist -5.1.
For CCCc1nnc(NC(=S)Nc2ccccc2)s1 the results were M1 antag 3.0, M1 PAM parental -8.6, M1 ag parental 0.1, M1 PAM -0.1, CHO-K1 Ca antag -15.8 and CHRM1 agonist -1.6.
Screening CCOC(=O)C1(C)CCN1C(=O)c1ccc(C)cc1 (configuration not stated) returned M1 antag -4.0, M1 PAM parental 0.8, M1 ag parental -0.8, M1 PAM 2.2, CHO-K1 Ca antag -7.0 and CHRM1 agonist -3.6.
`COc1ccccc1N1CCN(CC(=O)Nc2c(C)n(C)n(-c3ccccc3)c2=O)CC1` gave M1 antag -11.6, M1 PAM parental 17.6, M1 ag parental 0.2, M1 PAM 11.8, CHO-K1 Ca antag -3.5 and CHRM1 agonist -9.4.
`CN(C)CC#CCC(O)(c1ccccc1)C1CCCCC1` (configuration not stated) gave M1 antag 100.3*, M1 PAM parental 11.9, M1 ag parental 0.5, M1 PAM -26.1, CHO-K1 Ca antag -2.1 and CHRM1 agonist -8.6.
Screening COc1ccccc1Nc1nc(N)nc(CN2CCN(Cc3ccc4c(c3)OCO4)CC2)n1 returned M1 antag 11.1, M1 PAM parental -17.2, M1 ag parental -0.5, M1 PAM -5.8, CHO-K1 Ca antag 2.2 and CHRM1 agonist -6.1.
Screening Nc1cc2c3ccccc3ccc2c2ccccc12 returned M1 antag -9.9, M1 PAM parental 13.4, M1 ag parental 1.8, M1 PAM 6.7, CHO-K1 Ca antag -4.7 and CHRM1 agonist -2.3.
Screening CCc1ccccc1NC(=O)C1CCN(S(=O)(=O)c2ccc3c(c2)N(C(C)=O)CCO3)CC1 returned M1 antag -0.5, M1 PAM parental 2.8, M1 ag parental 0.3, M1 PAM -1.1, CHO-K1 Ca antag -11.7 and CHRM1 agonist -5.3.
`CCOc1cccc(-c2c(C(=O)N/N=C/c3ccc(Br)cc3)nnn2-c2nonc2N)c1` gave M1 antag 5.6, M1 PAM parental -5.3, M1 ag parental 1.2, M1 PAM 22.2, CHO-K1 Ca antag 1.4 and CHRM1 agonist 18.9*.
`Cc1ccc2c(=O)c(CN3CCCCCC3)c(C)[nH]c2c1C` gave M1 antag 72.0*, M1 PAM parental -21.1, M1 ag parental 0.3, M1 PAM -21.4, CHO-K1 Ca antag 1.7 and CHRM1 agonist -10.7.
COc1cc(NC(=O)c2cc3ccccc3cc2O)c(OC)cc1Cl was read as M1 antag 22.8, M1 PAM parental 2.0, M1 ag parental 13.5, M1 PAM -12.4, CHO-K1 Ca antag 15.7 and CHRM1 agonist -2.2.
Screening CSCCC(NC(=O)COc1ccccc1)C(=O)N1CCN(c2ccccc2Cl)CC1 (configuration not stated) returned M1 antag -2.6, M1 PAM parental 3.8, M1 ag parental 2.1, M1 PAM 3.1, CHO-K1 Ca antag 4.5 and CHRM1 agonist -5.5.
For CN(C)C(CNc1ccc(S(C)(=O)=O)cc1[N+](=O)[O-])Cc1ccccc1 (configuration not stated) the results were M1 antag -16.5, M1 PAM parental 1.9, M1 ag parental 1.8, M1 PAM 14.9, CHO-K1 Ca antag -15.4 and CHRM1 agonist -6.1.
Screening CCCNC1=C(C)C(=O)CC1 returned M1 antag 19.7, M1 PAM parental -7.8, M1 ag parental 0.1, M1 PAM -4.7, CHO-K1 Ca antag 24.1* and CHRM1 agonist -2.9.
Cc1nc2c(OCc3cc(Cl)cc(Cl)c3)cccn2c1N(C)C(=O)CCC1CCCC1 was read as M1 antag 38.0*, M1 PAM parental -8.2, M1 ag parental 3.0, M1 PAM -17.3, CHO-K1 Ca antag 5.4 and CHRM1 agonist -6.5.
Cc1noc(C)c1S(=O)(=O)NCc1ccc(CN(C)C)cc1 was read as M1 antag 2.2, M1 PAM parental 13.4, M1 ag parental 0.4, M1 PAM 0.6, CHO-K1 Ca antag -20.8 and CHRM1 agonist -8.8.
CCCC(C)CO (configuration not stated) was read as M1 antag -0.8, M1 PAM parental 3.9, M1 ag parental 0.0, M1 PAM 0.7, CHO-K1 Ca antag -14.0 and CHRM1 agonist -3.3.
For Cc1ccccc1S(=O)(=O)N1C[C@H]2CON(C)[C@H]2C[C@H]1c1cccc(-c2ccccc2)c1 the results were M1 antag -19.7, M1 PAM parental 33.7, M1 ag parental 1.3, M1 PAM 7.7, CHO-K1 Ca antag -17.3 and CHRM1 agonist -4.9.
Screening COc1ccc(N2CCN(C(=O)CSc3nnc4n3C(C)(C)Cc3ccccc3-4)CC2)cc1 returned M1 antag -8.6, M1 PAM parental 15.9, M1 ag parental 1.1, M1 PAM 5.7, CHO-K1 Ca antag -2.6 and CHRM1 agonist -4.8.
O=C(Nc1ccc([N+](=O)[O-])cc1)Nc1nc(-c2ccc(Cl)s2)cs1 was read as M1 antag 8.1, M1 PAM parental -4.5, M1 ag parental 10.4, M1 PAM -10.1, CHO-K1 Ca antag 34.1* and CHRM1 agonist 5.9.
